From PubChem BioAssay (Tox21)
Inconclusive results are not listed. Where a call stands in place of a potency, no number is given. Activity calls are given as the source filed them. Calls follow the shape of the dose curve; as a rule, active = well fitted cell-killing curve with a large enough effect in the repeat runs; inconclusive = weak or mixed curves, or effect the other way; inactive = flat fitted curve, though single readings scatter.

Experiment: cAMP Responsive Elements (CRE) small molecule antagonists, cell-based qHTS assay: qHTS cell viability counter screen (AID 2060913); also: nearly all actives have a fitted effect of over 40% in size
Conditions: CRE-bla HEK293T viability, CellTiter-Glo luminescence, 5 h; series mostly up to 92.4 µM
Method in brief: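 Viability of NKH477-stimulated (0.25 uM final) CRE-bla HEK293T cells is measured by CellTiter-Glo luminescence following 3 hrs compound exposure at 37 C.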
Potency is read from the fitted curve at half-maximal effect.

Row | SMILES | Potency
1 | Nc1c2c(nc3ccccc13)CCCC2O (stereo not given) | inactive
2 | CCCCCCCCCCOC(C)=O | inactive
3 | C=CCOCC(O)CO (stereo not given) | inactive
4 | O=C(O)c1cccc(Cl)c1Cl | inactive
5 | O=C1OC(OC(=O)c2cccnc2Nc2cccc(C(F)(F)F)c2)c2ccccc21 (stereo not given) | inactive
6 | NC1CCCCC1N (stereo not given) | inactive
7 | Nc1cc(Cl)c(O)c(Cl)c1 | inactive
8 | CCCCCCCCCCCCCCCCOS(=O)(=O)O | inactive
9 | Oc1cccc(-c2c3nc(c(-c4cccc(O)c4)c4ccc([nH]4)c(-c4cccc(O)c4)c4nc(c(-c5cccc(O)c5)c5ccc2[nH]5)CC4)C=C3)c1 | inactive
10 | CCN1CCCC(OC(=O)C(c2ccccc2)c2ccccc2)C1 (stereo not given) | inactive
11 | Cc1c(Cn2ccnc2)c2ccccc2n1CCC(=O)O | inactive
12 | NC1CCN(c2cccc(Cl)n2)CC1 | inactive
13 | NC(=O)c1cn(Cc2c(F)cccc2F)nn1 | inactive
14 | CC(C)OC(=O)c1cc2c(OCC(O)CNC(C)(C)C)cccc2[nH]1 (stereo not given) | inactive
15 | CC(C#N)(CCC(=O)O)N=NC(C)(C#N)CCC(=O)O (stereo not given) | inactive
16 | CCCCOCCOC(=O)COc1ccc(Cl)cc1Cl | inactive
17 | O=S(=O)(O)c1ccc(O)c2ncccc12 | inactive
18 | CC(C)(C)NC[C@H](O)COc1cccc2c1CCCC2=O | inactive
19 | C[C@@H]1CCC[C@H](C)N1CCCC(O)(c1ccccc1)c1ccccn1 (stereo not given in full) | inactive
20 | C[N+](C)(C)CCOC(N)=O | inactive

Row | SMILES | Potency
21 | O=C(c1ccccc1)c1ccc2n1CCC2C(=O)O (stereo not given) | inactive
22 | Cc1c(F)c(N2CCNC(C)C2)cc2c1c(=O)c(C(=O)O)cn2C1CC1 (stereo not given) | inactive
23 | CC1(C)[C@H](C(=O)O)N2C(=O)C[C@H]2S1(=O)=O | inactive
24 | C=CCCC(=O)O | inactive
25 | COc1ccc(C(=O)c2ccc(C)cc2)c(O)c1 | inactive
26 | COc1nc(N)nc2nc[nH]c12 | inactive
27 | NC(=O)[C@@H]1CSSCCC(=O)N[C@@H](CCCCN=C(N)N)C(=O)NCC(=O)N[C@@H](CC(=O)O)C(=O)N[C@@H](Cc2c[nH]c3ccccc23)C(=O)N2CCC[C@H]2C(=O)N1 | inactive
28 | CC1CC(=O)CC(C)(C)C1 (stereo not given) | inactive
29 | O=C1NC2CCCCN2C12CCN(CCCN1c3ccccc3CCc3ccc(Cl)cc31)CC2 (stereo not given) | inactive
30 | CC/C=C\CCCCCO | inactive
31 | CCCNC(C)(C)COC(=O)c1ccccc1 | inactive
32 | CCCCNC(=S)NCCCC | inactive
33 | Cc1oc(=O)oc1CN1CCN(c2cc3c(cc2F)c(=O)c(C(=O)O)c2n3C(C)S2)CC1 (stereo not given) | inactive
34 | FC(F)(F)c1ccc(Cl)cc1Cl | inactive
35 | CCCCCCCCCCCCCC[P+](CCCC)(CCCC)CCCC (tested in a mixture with another compound) | 2450 nM (active)
36 | CCCCCC(=O)OCCc1ccccc1 | inactive
37 | OCc1c[nH]c2ccccc12 | inactive
38 | COc1nccnc1CC(C)C | inactive
39 | CC(C)CC(C)(N)C#N (stereo not given) | inactive
40 | CN(C/C=C/C#CC(C)(C)C)Cc1cccc2ccccc12 | inactive
